Sampled rows, rich in hits. Any-hit rate of the full collection: about 2.3%.
Mcl1-Noxa inh: Mcl-1/Noxa interaction inhibition; Q07820; TR-FRET Mcl-1/Noxa peptide binding, 2 h; inhibition, % at 21.7 µM; 220,000 compounds, 1.5% hits;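 active = compounds that cut the protein-peptide binding signal by more than 50% relative to plate controls in a single-dose test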;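 note: His-tagged Mcl-1 with rhodamine Noxa BH3 peptide and terbium anti-His antibody; 0% = Mcl-1 plus Noxa peptide wells and 100% = peptide-only wells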
Target sequence (Q07820 whole entry, looked up): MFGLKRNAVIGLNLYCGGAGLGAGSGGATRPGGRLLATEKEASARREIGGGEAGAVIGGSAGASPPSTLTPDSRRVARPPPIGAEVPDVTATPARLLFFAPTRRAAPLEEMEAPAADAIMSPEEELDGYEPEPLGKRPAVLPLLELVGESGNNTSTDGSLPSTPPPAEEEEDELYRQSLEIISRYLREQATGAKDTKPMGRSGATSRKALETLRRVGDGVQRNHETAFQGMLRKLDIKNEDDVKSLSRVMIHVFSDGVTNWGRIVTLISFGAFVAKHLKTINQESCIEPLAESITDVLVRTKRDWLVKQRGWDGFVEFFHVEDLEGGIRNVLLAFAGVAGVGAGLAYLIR
Mcl-1 Bim block: human Bim-Mcl-1 interaction inhibition; Bead-based flow cytometry, Bim peptide-Mcl-1 binding; inhibition, % at 10 µM; 190,000 compounds, 0.1% hits; AID 1009; in the data active = inhibition above about 40%;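 note: 0% = no compound tracer wells and 100% = peptide blocker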
Bcl-xL primary: blocks human Bcl-xL binding to Bim BH3 peptide. Q07817. GST-Bcl-xL / FITC-Bim BH3 peptide fluorescence polarization. inhibition, % at 10.9 µM. 320,000 compounds, 0.7% hits;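 active = inhibition above the mean of all tested compounds plus 3 SD, cutoff set per campaign, cut at about 30% in these data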;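 note: 0% = DMSO wells and 100% = unlabeled Bim-BH3 peptide competitor; inhibitors lower millipolarization by displacing the labeled peptide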
Target sequence (Q07817 whole entry, looked up): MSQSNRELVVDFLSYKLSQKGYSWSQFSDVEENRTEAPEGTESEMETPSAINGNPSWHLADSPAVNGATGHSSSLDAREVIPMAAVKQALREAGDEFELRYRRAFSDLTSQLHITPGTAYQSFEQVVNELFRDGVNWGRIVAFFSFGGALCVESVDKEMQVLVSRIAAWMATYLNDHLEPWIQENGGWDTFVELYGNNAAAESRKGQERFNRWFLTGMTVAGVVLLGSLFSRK
MCL1 BIM primary: disrupts human MCL1 binding to BIM-BH3 peptide. Q07820. GST-MCL1 / FITC-Bim-BH3 fluorescence polarization. inhibition, % at 10.9 µM. 320,000 compounds, 0.68% hits. AID 2057;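 active = inhibition above the mean inhibition of all tested compounds plus 3 SD, set per campaign, cut at about 40% in these data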;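 note: 0% = DMSO wells and 100% = unlabeled Bim-BH3 peptide control; higher means more loss of mP so more displacement of Bim peptide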
Mcl1 Bid PPI: disrupts binding of human Mcl-1 to Bid peptide; inhibition, % at 21.7 µM; 220,000 compounds, 0.97% hits; TR-FRET Mcl-1/Bid-Dy647 peptide binding, 1536-well; Q07820;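 active = compounds that cut the binding signal by more than half at the single screening dose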;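 note: His-tagged Mcl-1 with europium anti-His antibody binding Bid BH3 peptide; 0% = Mcl-1 plus peptide wells and 100% = peptide-only wells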
GLD-1 TGE inh: GLD-1-TGE RNA interaction inhibition (C. elegans) | inhibition, % at 5.96 µM | purified GLD-1 + fluorescein TGE RNA, fluorescence polarization | 320,000 compounds, 0.44% hits | AID 2280;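 active = percent inhibition above a per-plate cutoff, the plate mean of test compounds plus 3 SD, cut at about 30% in these data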;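 note: 0% = DMSO wells with GLD-1 and probe and 100% = wells lacking GLD-1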
BCLXL inh confirm: Bcl-xL (human) inhibition, MCL1 counter-screen confirmation. shares compounds with MCL1 BIM primary. GST-Bcl-xL / FITC-Bim BH3 peptide FP binding. inhibition, % at 10.9 µM. 1,700 compounds, 54% hits. AID 2166;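 active = inhibition above a cutoff equal to the mean inhibition of all tested compounds plus 3 SD, cut at about 30% in these data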;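 note: 0% = DMSO wells and 100% = unlabeled Bim BH3 control peptide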
MCL1 BIM confirm: confirmation of human MCL1 and BIM-BH3 interaction inhibitors. shares compounds with MCL1 BIM primary. GST-MCL1 / FITC-Bim-BH3 fluorescence polarization. inhibition, % at 10.9 µM. 1,700 compounds, 61% hits. AID 2168;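 active = inhibition above the average of all tested compounds plus 3 SD, cut at about 40% in these data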;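 note: 0% = DMSO wells and 100% = unlabeled Bim-BH3 control peptide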
An asterisk follows results filed as active.

O=C(O)c1cc(O)c2c(c1)C(=O)c1cc(O)cc(O)c1C2=O was read as Mcl1-Noxa inh 61.7*, Mcl-1 Bim block 1.0, Bcl-xL primary 23.5, MCL1 BIM primary 40.6*, Mcl1 Bid PPI 6.8, GLD-1 TGE inh 6.3, BCLXL inh confirm 20.9 and MCL1 BIM confirm 33.9.
Screening Cc1ccc(S(=O)(=O)N2CCOCC2)cc1C(=O)OCC(=O)NC1CCCC(C)C1C (stereo not drawn) returned Bcl-xL primary -1.2, MCL1 BIM primary -11.1 and GLD-1 TGE inh 4.1.
For Cc1ccc(C2C3CN(C(C)C)CC=C3C(C#N)=C(N)C2(C#N)C#N)cc1 (stereo not drawn) the results were Mcl1-Noxa inh 7.7, Mcl-1 Bim block -6.0, Bcl-xL primary 109.0*, MCL1 BIM primary 116.3*, Mcl1 Bid PPI -39.1, GLD-1 TGE inh 109.1*, BCLXL inh confirm 59.4* and MCL1 BIM confirm 104.2*.
Screening COc1cccc(/C=N/NC(=S)Nc2cccc(C(=O)O)c2)c1O returned Mcl1-Noxa inh 34.1, Mcl-1 Bim block -2.0, Bcl-xL primary 13.2, MCL1 BIM primary 55.9*, Mcl1 Bid PPI -21.5, GLD-1 TGE inh -6.8, BCLXL inh confirm 21.8 and MCL1 BIM confirm 72.2*.
`C=CCC1C=C(C)CC(CC=C)N1` (stereo not drawn) gave Mcl1-Noxa inh -11.7, Mcl-1 Bim block 0.0, Bcl-xL primary 5.7, MCL1 BIM primary -2.1, Mcl1 Bid PPI -21.4 and GLD-1 TGE inh -1.5.
For O=C(CN1C(=O)CSc2ncccc21)Nc1cccc(Cl)c1 the results were Bcl-xL primary -1.7, MCL1 BIM primary -3.8 and GLD-1 TGE inh -1.6.
`c1ccc(-c2noc(CN3CCN(c4ccccc4)CC3)n2)cc1` gave Mcl1-Noxa inh -12.2, Mcl-1 Bim block 0.0, Bcl-xL primary 4.7, MCL1 BIM primary 6.0, Mcl1 Bid PPI -43.4 and GLD-1 TGE inh 4.7.
For COC(=O)c1c(C)[nH]c(C(=O)CN(C)CC(=O)Nc2cccc(F)c2)c1C the results were Bcl-xL primary -5.0, MCL1 BIM primary -9.5 and GLD-1 TGE inh 3.5.
`O=C(NCCCc1nc2ccccc2[nH]1)c1ccc(F)cc1` gave Mcl1-Noxa inh 2.1, Mcl-1 Bim block 0.0, Bcl-xL primary 0.2, MCL1 BIM primary 5.3, Mcl1 Bid PPI -11.5 and GLD-1 TGE inh -4.6.
CCCCn1c(SCC(=O)NCc2ccco2)nc2cc(S(N)(=O)=O)ccc21 was read as Mcl1-Noxa inh -8.2, Mcl-1 Bim block 2.0, Bcl-xL primary -7.6, MCL1 BIM primary 41.0*, Mcl1 Bid PPI -27.5, GLD-1 TGE inh -1.4, BCLXL inh confirm 3.8 and MCL1 BIM confirm 11.7.
For CSc1nnc(N2C(=O)C(O)=C(C(=O)c3ccco3)C2c2ccccc2F)s1 (stereo not drawn) the results were Bcl-xL primary 69.5*, MCL1 BIM primary 79.8*, GLD-1 TGE inh 86.3*, BCLXL inh confirm 25.0 and MCL1 BIM confirm 25.3.
`O=C1/C(=C\c2cc(Br)cc(Br)c2O)SC(=S)N1Cc1ccccc1` gave Bcl-xL primary 20.6, MCL1 BIM primary 50.6*, GLD-1 TGE inh -12.3, BCLXL inh confirm 23.8 and MCL1 BIM confirm 48.8*.
`CCn1c(=O)c2sccc2n2c(CCCC(=O)N3CCN(c4ccccn4)CC3)nnc12` gave Bcl-xL primary 3.0, MCL1 BIM primary -0.2 and GLD-1 TGE inh -2.6.
For COC(=O)c1ccc(NC(=O)Cn2nc(C(=O)Nc3ccc(C)cc3)ccc2=O)cc1 the results were Bcl-xL primary 7.0, MCL1 BIM primary 3.4 and GLD-1 TGE inh 6.6.
`Cc1ccc(CNC(=O)CC(C)S(=O)(=O)c2ccc3c(c2)NC(=O)CS3)o1` (stereo not drawn) gave Bcl-xL primary 84.6*, MCL1 BIM primary 85.6*, GLD-1 TGE inh 45.6*, BCLXL inh confirm 8.2 and MCL1 BIM confirm -8.6.
O=C1COc2ccc(C(=O)COC(=O)/C=C/c3ccc(Br)o3)cc2N1 was read as Bcl-xL primary 14.0, MCL1 BIM primary 72.9*, GLD-1 TGE inh -6.0, BCLXL inh confirm 4.2 and MCL1 BIM confirm 50.7*.
Screening CC(=O)c1c(C(C)=O)c(C)n(-c2ccc(C(=O)O)cc2)c1C returned Mcl-1 Bim block -1.0, Bcl-xL primary 4.1, MCL1 BIM primary 6.3, Mcl1 Bid PPI -25.8 and GLD-1 TGE inh -0.2.
`O=C(Nc1ccc(OC(F)F)cc1)c1cc(S(=O)(=O)N2CCCCC2)ccc1N1CCOCC1` gave Bcl-xL primary -9.2, MCL1 BIM primary -7.2 and GLD-1 TGE inh -0.6.
For Cc1cc(C(=O)N/N=C/c2cc(Cl)cc([N+](=O)[O-])c2O)n[nH]1 the results were Mcl1-Noxa inh 29.1, Bcl-xL primary 7.7, MCL1 BIM primary 8.7, Mcl1 Bid PPI -105.8 and GLD-1 TGE inh 4.8.
For Cc1ccc(NC(=O)/C(C#N)=C(\N)C(Cl)(Cl)Cl)nc1 the results were Mcl1-Noxa inh 7.7, Mcl-1 Bim block 5.0, Bcl-xL primary 72.5*, MCL1 BIM primary 70.3*, Mcl1 Bid PPI -4.2, GLD-1 TGE inh 42.9*, BCLXL inh confirm 170.9* and MCL1 BIM confirm 185.5*.
For COc1cccc(NS(=O)(=O)c2ccc3c(c2)C2C=CCC2C(c2ccc(C(=O)O)cc2)N3)c1 (stereo not drawn) the results were Mcl1-Noxa inh 97.0*, Mcl-1 Bim block 6.0, Bcl-xL primary 26.0, MCL1 BIM primary 58.4*, Mcl1 Bid PPI 14.1, GLD-1 TGE inh 15.1, BCLXL inh confirm 29.2 and MCL1 BIM confirm 46.0*.
`CCN1CCc2c(sc(NC(=O)Cc3ccccc3)c2C(N)=O)C1` gave Bcl-xL primary 7.2, MCL1 BIM primary 6.9 and GLD-1 TGE inh 2.3.
For Cc1cccc(N=C2NC(=O)S/C2=C\c2ccco2)c1 the results were Mcl1-Noxa inh 35.5, Mcl-1 Bim block 0.0, Bcl-xL primary 35.0*, MCL1 BIM primary 42.4*, Mcl1 Bid PPI 3.7, GLD-1 TGE inh 24.7, BCLXL inh confirm 27.8 and MCL1 BIM confirm 33.1.
For COc1cc([N+](=O)[O-])cc(/C=C2/SC(=S)N(Cc3ccccc3)C2=O)c1O the results were Bcl-xL primary 49.2*, MCL1 BIM primary 72.5*, GLD-1 TGE inh 0.1, BCLXL inh confirm 69.9* and MCL1 BIM confirm 80.2*.
Screening CCc1ccc2nc(N(CCCN(C)C)C(=O)c3ccc(S(=O)(=O)N4CCCC4)cc3)sc2c1 returned Bcl-xL primary 2.8, MCL1 BIM primary 43.6*, GLD-1 TGE inh -5.6, BCLXL inh confirm 10.3 and MCL1 BIM confirm 9.5.
For CCN(CC(=O)NCCCN1CCOCC1)S(=O)(=O)c1ccc(Cl)cc1 the results were Bcl-xL primary 1.8, MCL1 BIM primary 2.0 and GLD-1 TGE inh 5.1.

Source: PubChem BioAssay (several laboratories)
